Assay in all cases: NCI-60 one-dose screen, 48 h (100 = growth as untreated, 0 = no growth, -100 = all killed)
Settings in all cases: 10 µM unless noted

The subject of experiment [1] is NCI-H23 lung.
Experiment [2] concerns NCI-H226 lung.
Experiment [3] has as its system NCI-H322M lung.
For experiment [4], the system named is HOP-62 NSCLC.
Experiment [5] concerns NCI-H460 lung.
Experiment [6] deals with HOP-92 NSCLC.
The subject of experiment [7] is NCI-H522 lung.
For experiment [8], the system named is A549/ATCC NSCLC.
Experiment [9] concerns 786-0 renal.
Experiment [10] concerns COLO 205 colon.
Experiment [11] relates to DU-145 prostate.
The subject of experiment [12] is K-562 leukemia.
The test system of experiment [13] is MALME-3M melanoma.
The subject of experiment [14] is MDA-MB-231 breast.
The test system of experiment [15] is RXF 393 renal.
For experiment [16], the system named is SF-268 CNS.
Experiment [17] deals with SF-295 CNS.
Experiment [18] concerns SF-539 CNS.
Experiment [19] deals with UACC-257 melanoma.
The subject of experiment [20] is M14 melanoma.

Each structure is given as a SMILES string. Compounds without any hit were thinned out: in the full panel of roughly 83,000, 20% have a hit.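 Growth was measured after 48 h exposure to one concentration of compound in 96-well plates. Values under 10 count as active.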 Unmarked numbers belong to inactive results. Calls of active or inactive are those of the source.

8 compounds from PubChem BioAssay (NCI) can be followed below.

As to `C=C1C(=O)O[C@H]2[C@H]1CC/C(CNC(=O)/C=C/c1ccccc1)=C\CC[C@@]1(C)O[C@@H]21`, the growth in experiment [1] is 54.5%; in [2], 64.8%; in experiment [3], 71.9%; in [4], 80.3%; in [5], 39.7%; in experiment [6], -40.9% (active). For the same compound, the growth is -86.8% (active) in [7]; 46.8% in experiment [8]; -64.4% (active) in experiment [9]; -64.7% (active) in [10]; -34.3% (active) in [11]; 1.51% (active) in [12]. For the same compound, the growth in experiment [13] was -50.1% (active); in [14], -15.2% (active); in [15] it was -90.2% (active); in [16], 48.1%; in experiment [17], 62.3%; in experiment [18], -63.8% (active). The growth in [19] was -55.1% (active); in experiment [20] it was -63.2% (active).
For the compound `C=C1C(=O)O[C@H]2[C@H]1CC/C(COC(=O)NCc1c[nH]c3ccc(Cl)cc13)=C\CC[C@@]1(C)O[C@@H]21`, the growth in experiment [1] was 34.8%; in experiment [2] it was 6.61% (active); in experiment [3] it was 76.2%; in experiment [4] it was 60.5%; in experiment [5] it was 18%; in experiment [6], -35.7% (active). The growth in experiment [7] was -90.4% (active); in experiment [8] it was 55.8%; in experiment [9], -61.8% (active); in [10] it was -59.3% (active); in experiment [11] it was -72.2% (active); in experiment [12] it was 0.207% (active). Also, the growth in experiment [13] is -57.1% (active); in experiment [14], -70.4% (active); in experiment [15] it was -92.5% (active); in experiment [16] it was -3.81% (active); in [17], 63.8%; in [18], -54.9% (active). Besides, the growth in experiment [19] is 19.4%; in [20], -53.2% (active).
For `CCCCCOc1ccc(/C=N/Nc2cc(C)nc3ccc(Cl)cc23)cc1`, the growth in experiment [1] is 62.5%; in experiment [2], 88%; in experiment [3], 44.3%; in experiment [4], 29.7%; in experiment [5] it was -63.1% (active); in experiment [6], 56.7%. Also, the growth is -30.6% (active) in experiment [7]; -8.41% (active) in experiment [8]; -85.2% (active) in experiment [9]; -55.9% (active) in experiment [10]; 5.9% (active) in experiment [11]; -33% (active) in experiment [12]. In addition, the growth in experiment [13] is -63.8% (active); in [14] it was -77.3% (active); in [15], -85.5% (active); in experiment [16], 72%; in [17], -86% (active); in experiment [18], -78.2% (active). Besides, the growth in experiment [19] was 99.2%; in experiment [20] it was -15.4% (active).
For the compound `C[C@H]1[C@H](C)CC[C@]2(C(=O)NCC#CCN3CCN(C)CC3)CC[C@]3(C)C(=CC[C@@H]4[C@@]5(C)Cc6c([nH]c7ccccc67)C(C)(C)[C@@H]5CC[C@]43C)[C@H]12`, the growth is 100% in [1]; 100% in experiment [2]; 92.8% in experiment [3]; 93.1% in experiment [4]; 3.53% (active) in experiment [5]; 63.8% in experiment [6]. In addition, the growth was 82.6% in experiment [7]; 69.7% in experiment [8]; 66.9% in [9]; 53.1% in experiment [10]; 73.1% in [11]; 1.37% (active) in [12]. For the same compound, the growth was 61.6% in experiment [13]; 63.8% in [14]; 84.9% in [15]; 82.5% in experiment [16]; 106% in [17]; 84.8% in [18]. The growth is 97% in [19] and 71.3% in [20].
As for `O=C(CCN1CCCC1)Nc1ccc2c(NCCCc3ccccc3)c3ccccc3nc2c1`, the growth in [1] was 14.8%; in experiment [2], 42.3%; in experiment [3], 16.6%; in experiment [4], 24.7%; in [5], -72.2% (active); in experiment [6], 21.5%. In addition, the growth in experiment [7] is -49.9% (active); in [8], 15.5%; in [9] it was 24.9%; in experiment [10], -50.4% (active); in experiment [11], -52.6% (active); in experiment [12], -7.07% (active). The growth is -90.7% (active) in [13]; -24.3% (active) in experiment [14]; 5.65% (active) in [15]; 21% in experiment [16]; 46.9% in experiment [17]; 13.7% in experiment [18]. The growth was 14.7% in [19] and -61.5% (active) in experiment [20].
As for `NCCCCCCNc1cc(-c2cccc(OC(F)(F)F)c2)nc2ccc(N3CCCC3)cc12`, the growth is 0.0621% (active) in experiment [1]; 81.2% in experiment [2]; -13.1% (active) in experiment [3]; -33.3% (active) in experiment [4]; -91.8% (active) in experiment [5]; 39.3% in experiment [6]. The growth in experiment [7] was -44.5% (active); in [8] it was 16.6%; in [9] it was -65.2% (active); in experiment [10], -62.1% (active); in experiment [11], -17.4% (active); in experiment [12], -52.6% (active). The growth was -93.8% (active) in experiment [13]; -79.9% (active) in experiment [14]; -90.8% (active) in [15]; -3.93% (active) in [16]; -69.1% (active) in experiment [17]; -87.6% (active) in experiment [18]. Moreover, the growth in experiment [19] was -67.7% (active); in experiment [20] it was -71.4% (active).
Consider `O=C(/C=C(O)/C=C/c1ccc(SC(F)(F)F)cc1)/C=C/c1ccc(SC(F)(F)F)cc1`, for which the growth is 83.2% in experiment [1]; 100% in [2]; 102% in [3]; 101% in experiment [4]; 91.1% in [5]; 93% in [6]. For the same compound, the growth in [7] was 93.7%; in experiment [8], 95.4%; in experiment [9], 87.2%; in experiment [10], 114%; in [11], 97.2%; in experiment [12] it was 77.6%. Moreover, the growth was 98.6% in [13]; 99.8% in experiment [14]; 104% in experiment [15]; 86.3% in experiment [16]; 97.5% in experiment [17]; 106% in experiment [18]. Moreover, the growth in [19] was 104%; in experiment [20], 79.9%.
For the compound `COc1ccc(C/C(C)=C(/c2ccc(OCCCN(C)C)cc2)c2ccc(OC(C)=O)cc2)cc1`, the growth is 80.7% in experiment [1]; 98% in [2]; 94.5% in experiment [3]; 83.2% in [4]; 73.1% in experiment [5]; 64.5% in experiment [6]. Moreover, the growth was 95.5% in experiment [7]; 74.3% in experiment [8]; 63.2% in [9]; 50.1% in [10]; 89.2% in [11]; 3.38% (active) in [12]. For the same compound, the growth in experiment [13] was 79%; in experiment [14], 66.8%; in experiment [15], 65.6%; in experiment [16] it was 71%; in experiment [17] it was 27.1%; in [18] it was 72.6%. Besides, the growth in [19] was 73.6%; in experiment [20] it was 50.6%.
